# Screening results (PubChem BioAssay)
# JMJD2A Tudor: qHTS Assay for Inhibitors of JMJD2A-Tudor Domain; AlphaScreen JMJD2A-Tudor / H3K4me3 peptide binding; Potency, µM (top dose mostly 114 µM), most hits filed as inhibitors; 390,000 compounds, 4.4% hits; also: nearly all actives have a fitted effect of over 50% in size
# GLS inh: qHTS for Inhibitors of Glutaminase (GLS); Potency, µM (top dose mostly 45.5 µM), usual class: inhibitors; Glutaminase kidney isoform, mitochondrial (Homo sapiens), O94925; GLS enzymatic activity, qHTS titration; 410,000 compounds, 0.21% hits
#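 Human kidney-isoform GLS in 45 mM KH2PO4 pH 8.2, 0.02% Tween-20, with compound, started with 1mM L-Glutamine (added stock). Glutamate oxidase/HRP/Amplex red coupled fluorescence read at start and after 30 min at RT.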
# HP1b chromo inh: HTS for Inhibitors of HP1-beta Chromodomain Interactions with Methylated Histone Tails; Chromobox protein homolog 1 (Homo sapiens), P83916; AlphaScreen HP1-beta / biotin-H3K9me3 peptide binding; Potency, µM (doses to about 114 µM), hits mostly inhibitors; 390,000 compounds, 0.56% hits; AID 540317, 2011; also: nearly all actives have a fitted effect of over 70% in size
# Target sequence (P83916 whole entry, looked up): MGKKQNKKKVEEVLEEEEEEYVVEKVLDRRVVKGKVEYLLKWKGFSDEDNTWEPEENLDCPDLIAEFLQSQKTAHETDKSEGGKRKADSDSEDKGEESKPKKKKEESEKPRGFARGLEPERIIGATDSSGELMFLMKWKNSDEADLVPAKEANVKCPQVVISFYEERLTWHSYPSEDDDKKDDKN
#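 Compound inhibition of the preformed complex between 50 nM HP1-beta and 50 nM biotinylated H3K9me3 peptide was read by AlphaScreen. Buffer was PBS pH 7.4 with 0.01% Tween-20. Incubations ran 30 min at room temperature, with 10 ug/mL donor/acceptor beads.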
# G9a inh: qHTS Assay for Inhibitors of Histone Lysine Methyltransferase G9a; 350,000 compounds, 8.8% hits; G9a H3K9 monomethylation, AlphaScreen, 2 h; Histone-lysine N-methyltransferase EHMT2 (Homo sapiens), Q96KQ7; AID 504332, 2011; Potency, µM (highest dose often 102 µM), usual class: inhibitors; also: nearly all actives have a fitted effect of over 75% in size
# Target sequence (Q96KQ7 913-1193 limits assumed): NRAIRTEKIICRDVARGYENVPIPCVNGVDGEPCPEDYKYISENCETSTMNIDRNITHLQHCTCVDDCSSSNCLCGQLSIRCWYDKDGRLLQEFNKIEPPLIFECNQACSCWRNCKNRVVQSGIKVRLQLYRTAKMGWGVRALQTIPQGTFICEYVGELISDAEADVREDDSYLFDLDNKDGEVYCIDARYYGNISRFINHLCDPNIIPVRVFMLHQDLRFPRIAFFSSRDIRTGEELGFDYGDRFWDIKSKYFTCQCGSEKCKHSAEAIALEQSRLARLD
#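 Chemiluminescent proximity detection of H3K9 monomethylation, read after 10 min bead incubation in the dark. Reaction: 20 nM G9a, 500 nM biotin-H3K9 peptide, 20 uM SAM cofactor, 2 h, room temperature, following 15 min enzyme-compound preincubation.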
# BAZ2B inh: qHTS Assay for Inhibitors of BAZ2B. Potency, µM (titrated, usually from 114 µM), hits mostly inhibitors. 360,000 compounds, 4.4% hits. AlphaScreen BAZ2B-H3K14Ac peptide displacement; also: nearly all actives have a fitted effect of over 60% in size
#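 Compounds, titrated to a top concentration of 110 uM, were incubated 30 min at room temperature with preformed BAZ2B/acetyl-K14 H3 peptide complex (50 nM each). Proximity signal was measured by AlphaScreen after 20 min with beads.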
# Numbers stand for hits; n = inactive; u = inconclusive; x = no result given; [ ] = another dose, or the depositor's remark. Shown are actives, neighbours in structure and some others; about 10% of the full set was active somewhere. Calls follow the shape of the dose curve; as a rule, active = well fitted curve in the direction sought with a large enough effect; inconclusive = small, poorly fitted or top-dose-only effect, or another doubt; inactive = no such curve, though single readings can be large; an effect the other way counts as inactive or inconclusive.
SMILES,JMJD2A Tudor,GLS inh,HP1b chromo inh,G9a inh,BAZ2B inh
CCCCOC(=O)Nc1ccc(S(=O)(=O)Nc2ccc([N+](=O)[O-])cc2)cc1,n,n,n,u,n
COCCCNC(=S)N/N=C/c1ccccc1O,56.2µM,n,n,x,10µM
CCOc1ccc(-c2nc(C#N)c(N3CCN(C)CC3)o2)cc1,n,n,n,n[12.7 µM],n
COc1ccc(CC(=O)NNC(=O)c2cnccn2)cc1,n,n,n,7.9µM,n
C/C(=C\C(=O)c1ccc(C)o1)Nc1ccc(C(=O)O)cc1C,28µM,n,n,71µM,u
Cc1ccc(Cc2c(-c3cccc(Cl)c3)nc3c(C)cc(Br)cn23)cc1,x,n,x,x,x
Cc1ccc2[nH]c3c(=S)nc[nH]c3c2c1,u,n,n,1.8µM,n
CCOC(=O)c1c(-c2ccccc2)csc1NC(=O)c1cc(-c2cccc(Cl)c2)on1,n,n,n,8.91µM,n
O=C(CCSCCC(=O)NCc1ccco1)NCc1ccco1,20µM,n,u,u,56µM
Cc1cc(NC(=O)CS(=O)(=O)c2ccc(F)cc2)no1,n,n,n,u,n
COc1ccc(CCN2CC(C(=O)Nc3ccc4c(c3)OCO4)CC2=O)cc1OC (stereo not drawn),79µM,n,u,n,u
CN[C@H]1C[C@@H](c2ccccc2)N(C(C)=O)C[C@H]1CO,x,n,x,x,x
Cc1ccc(/C=C(\C#N)C(=O)Nc2ccc(Br)cc2)o1,n,n,n,n,n
N#CC(=C1Nc2ccccc2N1)S(=O)(=O)c1ccccc1,25.1µM,u,n,x,n
Cc1ccc(/C=N/NC(=O)c2cccs2)cc1[N+](=O)[O-],n,n,n,n,n
Cc1cc(NS(=O)(=O)c2ccc(NC(=S)NC(=O)c3cccc(S(=O)(=O)N(C)C)c3)cc2)no1,n,n,n,35µM,n
O=C(Nc1nnc(S(=O)(=O)N2CCOCC2)s1)c1ccc(F)cc1,n,n,n,n,n
CC(=O)C1=C(O)C(=O)N(c2ccc(S(=O)(=O)Nc3nccs3)cc2)C1c1ccc(F)cc1 (stereo not drawn),n,n,n,56µM,n
CCOC(=O)C(N)CSC1CC(=O)N(c2ccc(C(=O)OC)cc2)C1=O (stereo not drawn),u,n,n,8.91µM,n
COC(=O)N1CCC[C@@]2(CCN(Cc3nccs3)C2)C1,x,x,x,n[12.7 µM],x
COC(=O)C1=C(c2ccccc2)c2ccccc2S(=O)(=O)N1CC(=O)Nc1cccc(C(C)=O)c1,u,n,n,u,n
O=C(O)CN1C(=O)/C(=C2\SC(=S)N(C(Cc3ccccc3)C(=O)O)C2=O)c2ccccc21 (stereo not drawn),n,u,n,50µM,56µM
CC1(C(=O)NS(=O)(=O)c2ccccc2)CCN1C(=O)CCc1ccc(Cl)cc1Cl (stereo not drawn),x,n,x,x,x
CC(C)CCCCCCNC(=S)Nc1ccc(S(=O)(=O)N2CCOCC2)cc1,n,n,n,0.89µM,n
COc1ccc(OCC(=O)Nc2c(C(=O)N3CCN(c4ccccc4)CC3)oc3ccccc23)cc1,n,n,n,n,n
SMILES,JMJD2A Tudor,GLS inh,HP1b chromo inh,G9a inh,BAZ2B inh
O=NC1=C(c2c(O)[nH]c3ccccc23)CCCC1,n,u,n,u,n
COc1ccc(C(=O)NNC(=O)C2CCCO2)cc1 (stereo not drawn),n[11.4 µM],n,n,n,n
Cn1c(=O)n(C)c2cc(/C=N/N=C3/NC(=O)C(CC(=O)O)S3)ccc21 (stereo not drawn),32µM,n,u,n,50µM
COc1ccc(C(=S)N2CCOCC2)cc1OC(=O)c1ccccc1Cl,u,n,u,11µM,n
Nc1cc2c(cc1N)-c1ccccc1C2,8.9µM,n,n,x,x
COc1ccc(-c2nc(SCC(=O)Nc3ccc4c(c3)OCCO4)c(-c3ccccc3)[nH]2)cc1,n,n,n,n,n
O=S(=O)(NNc1ncc(C(F)(F)F)cc1Cl)c1ccccc1,0.71µM,n,u,u,n
Cc1nc(SCC(=O)N2c3ccccc3NC(=O)CC2C)c2c(C)c(C)sc2n1 (stereo not drawn),n,n,n,44.7µM,n
O=c1c2c([nH]c3ccccc13)CCCC2,n,n,n,n,n
Cc1[nH]n(-c2ccccc2)c(=O)c1N=Nc1ccc(Cl)cc1,u,n,n,n[0.501 µM],u
COc1ccc(-n2c3c(cc(-c4nc(-c5ccc(Cl)cc5)cs4)c2=O)C(=O)CC(C)(C)C3)cc1Cl,n,n,n,8.9µM,n
C/C(=N\NC(=S)Nc1ccc(C)cc1)c1cccc(N)c1,u,n,n,45µM,u
COc1ccc(C2c3c(oc4ccc(C)cc4c3=O)C(=O)N2CCCN2CCOCC2)cc1OC (stereo not drawn),n,n,n,n,n
CCc1nc(SCC(=O)NNC(=O)c2ccc(OC)cc2)c2ccccc2n1,50.1µM,8.91µM,n,n,n
COc1ccccc1N1CCN(c2ccc(N3C(=O)CCC3=O)cc2[N+](=O)[O-])CC1,n,n,n,u,n
CCOc1ccc(C2C(C(=O)C3CC3)N3C=C(C#N)C=CC3C2(C#N)C#N)cc1 (stereo not drawn),x,x,x,25µM,n
S=C(c1ccc(-c2cc(Cl)ccc2Cl)o1)N1CCOCC1,u,n,18µM,8.9µM,35µM
CCOC(=O)C1CCCN(C(=O)CC(C)c2ccccc2)C1 (stereo not drawn),n,n,n,n[12.7 µM],n
CC(=O)Nc1cccc(-c2ccnc3c2CC(C(=O)NCc2ccc(F)c(F)c2)O3)c1 (stereo not drawn),x,n,x,x,x
Cc1ccn2c(=S)[nH]nc2c1,x,n,x,x,x
O=C(c1ccc2c(c1)N(Cc1ccccc1F)C(=O)c1ccccc1S2=O)N1CCOCC1 (stereo not drawn),n,n,n,n,n
CCC(c1ccccc1)C(CC)c1cc(O)c(O)c(O)c1 (stereo not drawn),n,11µM,n,x,x
COc1ccc(CNc2ccnc(-c3ccccc3OC)n2)c(OC)c1,x,x,x,n[0.501 µM],x
Cn1nnnc1Sc1ncnc2scc(-c3ccc4c(=O)ccoc4c3)c12,n,x,x,x,x
CCOc1cc2[nH]c(=S)n(Cc3ccc(C(=O)NCCN(CC)CC)cc3)c(=O)c2cc1OCC,u,n,n,35.5µM,n
CCOc1ccc(OCc2cccc(C(=O)Nc3ccc(CN4CCCCC4)cc3)c2)cc1,u,n,u,20µM,u
CCOc1[nH]c(/N=C/c2ccc(OC)cc2)c(C#N)c1C#N,25µM,x,u,x,x
Fc1ccc(-n2c(-c3ccco3)n[nH]c2=S)cc1,6.31µM,n,n,u,n
